Experimental findings from PubChem BioAssay (NCI) are described below.

SMILES strings stand for the structures. Where “and” joins values, the source holds several entries; their conditions need not be identical. Equal values may be shown once. Compounds without any hit were thinned out: in the full panel of roughly 83,000, 20% have a hit.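 Note: values are percent growth. 100 is the growth of untreated cells, values between 100 and 0 indicate rising inhibition; between -100 and 0 indicates cell death.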 Calls of active or inactive are those of the source. How the source made its calls: active means growth percent below 10; inactive means the rest.

In the assay the test system is MDA-MB-468 breast. In words: NCI-60 one-dose screen, 48 h (100 = growth as untreated, 0 = no growth, -100 = all killed). The note with it: 10 µM unless noted.
Consider `COc1cc(C2=NN(C(C)=O)C(c3cccc(Nc4ccnc5cc(C(F)(F)F)ccc45)c3)C2)cc(OC)c1OC` (stereo not given), for which the growth is 50.5% (inactive).
With `O=C1OC(c2ccccc2)C(O)=C1c1ccccc1` (stereo not given) the figure was 108% (inactive); with `CN(C)C/C=C/C(=O)Nc1cc2c(Nc3ccc(F)c(Cl)c3F)ncnc2cc1OCCOC(F)F`, -40.8% (active); with `c1ccc2cc3c(Nc4ccc(N5CCOCC5)cc4)ccnc3cc2c1`, 87.9% (inactive).
Consider `N#Cc1cnn(-c2nc3c(Cl)cccc3s2)c1N`, for which the growth is 85.3% (inactive).
The value for `COc1ccc(Oc2ccccc2NC(=O)CNC(=O)c2cccc3ccccc23)cc1` was 23.7% [5 µM] (inactive).
The value for `Cc1cc(-c2ccc(Cl)cc2)n(Cc2nnc(SCC(=O)Nc3ccc(S(N)(=O)=O)cc3)n2-c2ccc([N+](=O)[O-])cc2)n1` was 78.6% (inactive); that for `COc1ccc(CCN2C(=O)CSC2=S)cc1` was 12.9% (inactive); that for `COc1cccc(N=Nc2cccc(OC)c2)c1` was 87.2% (inactive).
For the compound `CCOc1cc(/C=N\NC(=O)N/N=C/c2ccc(O)c(OCC)c2)ccc1O`, the growth is 3.75% (active).
With `CNC(=O)c1cc(Oc2ccc3nc(NC(=O)c4ccc(CN5CCCN(C)CC5)c(C(F)(F)F)c4)sc3c2)ccn1` the figure was 8.05% (active); with `COc1cc(/C=C/C(=O)Nc2cccnc2Nc2ccc(F)cc2)cc(OC)c1OC`, 97.4% (inactive).
As for `CC(=O)CC(c1cccs1)c1c(-c2ccccc2)[nH]c2ccccc12` (stereo not given), the growth was 100% (inactive).
With `C=CCCCC(=O)CCC(=O)OCC1O[C@@H](O[C@@H]2C(O)[C@@H](OC(C)=O)C(C)O[C@H]2O[C@H](CC=C)CCCCC)C(O)[C@@H](OC(=O)/C(C)=C/C)[C@@H]1OC(=O)/C=C/c1ccccc1` (stereo not given in full) the figure was -23.6% (active).
With `Cc1nc2nc(SCC(=O)O)[nH]c2c(=O)[nH]1` the figure was 106% (inactive); with `CN1C(=O)N(C)C2(c3ccccc3)n3c(s/c(=C\c4ccccc4)c3=O)=NNC12c1ccccc1` (stereo not given), 80.8% (inactive); with `COc1ccc(-c2cc(-c3nnc(SCC(=O)Nc4ccc(C(C)=O)cc4)o3)c3ccccc3n2)cc1`, 45.5% (inactive).
Take `O=C1OC(c2ccc(Cl)c(Cl)c2)=C/C1=C/c1cccc([N+](=O)[O-])c1`: the growth is 92.3% (inactive).
With `O=C1/C(=C\c2ccccn2)c2ccccc2N1c1c(Cl)cccc1Cl` the figure was -17.2% (active).
Turning to `O=C1c2ccccc2C(=O)c2c([N+](=O)[O-])ccc(Cl)c21`, the growth is -5.53% (active).
With `O=[N+]([O-])c1ccc(SSc2ccc([N+](=O)[O-])cc2Cl)c(Cl)c1` the figure was 74.6% (inactive); with `COc1ccc(CN2CCC(N3CCCC3=O)c3cc(Cl)ccc32)cc1` (stereo not given), 114% (inactive); with `O=C(O)/C=C/C=C/c1ccccc1`, 93.6% (inactive) and 112% (inactive).
Turning to `CC[C@]12C=CCN3CC[C@]4(C(=C(C(=O)OC)C1)Nc1cc5c(cc14)[C@@H]1[C@H](O5)[C@@H](O)[C@@]4(CC)CC(C(=O)OC)=C5Nc6cc(O)ccc6[C@@]56CCN1C46)C32` (stereo not given in full), the growth was -51% (active).
As for `CNC(=O)c1cc(Oc2ccc3nc(NC(=O)Nc4ccc(CN5CCOCC5)c(C(F)(F)F)c4)sc3c2)ccn1`, the growth was -17.2% (active).
For the compound `N[C@@H](Cc1cn(-c2c3ccccc3nc3ccccc23)nn1)C(=O)O`, the growth is 96.8% (inactive).
For `CC(C)N1CCN(Cc2ccc3c(NNC(=O)c4ccccc4)nc4cc(F)ccc4n23)CC1`, the growth was -14.3% (active).
With `Cc1c(NCC(=O)Nc2nc3ccccc3[nH]2)c(=O)n(-c2ccccc2)n1C` the figure was 106% (inactive); with `O=C(O)c1ccc2c(c1)nc(Nc1cccc(Cl)c1)c1ccncc12`, -36.1% (active).
With `COc1cc(-c2c3c(cn2S(=O)(=O)c2ccccc2)-c2nc(N)sc2CC3)cc(OC)c1OC` the figure was 23.4% (inactive).
For `COc1cc(NC(N)=NCCC(C)(C)c2ccc(C(F)(F)F)cc2)ncc1C#N`, the growth is -39.1% (active).
In the case of `OCCNc1ccccc1`, the growth was 99.4% (inactive).
Consider `O=C1/C(=C/c2ccccc2[N+](=O)[O-])Cc2ccccc21`, for which the growth was -46.2% (active) and -17.9% (active).
The value for `CCOC(=O)/C(=C/CC/C(C)=C/CC/C(C)=C/CCc1ccoc1)CC(=O)N1CCCCC1` was 0.246% (active); that for `O=C(c1ccccc1)N(C(=S)NCCc1ccc(Cl)cc1)c1ccc(Cl)cc1` was 16.7% (inactive); that for `C=C1C(=O)O[C@H]2[C@H]1CC/C(COC(=O)C(=O)c1cn(C)c3ccc(OC)cc13)=C\CC[C@@]1(C)O[C@@H]21` was -63.6% (active).
Take `CC(C)N1CN2C(=S)NC3C2N(C1)C(=S)N3C` (stereo not given): the growth is 101% (inactive).
In the case of `COc1cc2nc(Cl)nc(Nc3cccc(C4=Nc5c(N)nc(N)nc5NC(c5ccc(F)cc5)C4)c3)c2cc1OC` (stereo not given), the growth was 45.8% (inactive).
Consider `CN1CCN(CCOc2ccc(-c3cnc4c(-c5ccc(C(F)(F)F)cc5)cnn4c3)cc2)CC1`, for which the growth was 42.1% (inactive).
Consider `O=[N+]([O-])c1ccc(/C=C/C2(CCl)OCCO2)cc1`, for which the growth was 108% (inactive).
